GDH-TPI counter-1: GDH-TPI coupling enzyme inhibitors, primary screen, artefact control for M. tuberculosis FBA inhibitor project, biochemical, absorbance, full deck | GDH-TPI coupled enzyme counterscreen, NADH absorbance | inhibition, % at 4.8 µM | 1.2% of 360,000 active | AID 588335, 2011;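 also: 0% = DMSO wells and 100% = wells lacking the enzyme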
CCHF vOTU inh: CCHFV vOTU protease inhibitors, primary screen, biochemical, Pep-AMC substrate, fluorescence; inhibition, % at 11.5 µM; Crimean-Congo hemorrhagic fever virus L polyprotein viral ovarian tumor (vOTU) protease …; 0.55% of 370,000 active; also: 0% = vehicle wells with enzyme and 100% = no enzyme wells
RecA splice inh: Mtb RecA intein splicing inhibitors, primary screen, biochemical, fluorescence, HTS; AID 2221, 2009; 0.75% of 290,000 active; cell-free RecA intein splicing; inhibition, % (concentration not given with the values); in the data active = inhibition above about 30%;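 also: 0% = vehicle wells and 100% = reference inhibitor control wells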
Target sequence (P9WHJ3 whole entry, looked up, canonical isoform): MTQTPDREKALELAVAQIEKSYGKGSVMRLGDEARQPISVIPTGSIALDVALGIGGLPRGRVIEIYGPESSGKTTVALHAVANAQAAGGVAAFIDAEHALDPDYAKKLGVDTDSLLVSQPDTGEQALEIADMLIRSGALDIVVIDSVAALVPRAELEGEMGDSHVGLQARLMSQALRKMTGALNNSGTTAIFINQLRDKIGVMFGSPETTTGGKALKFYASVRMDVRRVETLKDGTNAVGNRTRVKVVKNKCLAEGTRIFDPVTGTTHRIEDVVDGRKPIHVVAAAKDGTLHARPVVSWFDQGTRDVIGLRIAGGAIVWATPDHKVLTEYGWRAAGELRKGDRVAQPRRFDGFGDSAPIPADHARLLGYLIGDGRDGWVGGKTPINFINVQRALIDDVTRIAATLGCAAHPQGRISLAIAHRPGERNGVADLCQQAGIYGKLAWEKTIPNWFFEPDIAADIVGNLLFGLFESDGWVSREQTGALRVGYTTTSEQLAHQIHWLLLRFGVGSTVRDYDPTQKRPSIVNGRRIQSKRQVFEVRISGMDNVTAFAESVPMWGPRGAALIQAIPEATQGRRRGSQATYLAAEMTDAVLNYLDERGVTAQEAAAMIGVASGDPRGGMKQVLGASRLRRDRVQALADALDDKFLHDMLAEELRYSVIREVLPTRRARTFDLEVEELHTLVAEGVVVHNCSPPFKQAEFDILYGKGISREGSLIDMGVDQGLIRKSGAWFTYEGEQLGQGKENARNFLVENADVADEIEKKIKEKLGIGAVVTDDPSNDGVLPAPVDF
Mtb FBA inh: Mtb FBA enzyme inhibitors, primary screen, biochemical, fluorescence, strain H37Rv | purified M. tuberculosis FBA, fluorescence read-out | AID 588726, 2011 | Fructose-bisphosphate aldolase (Mycobacterium tuberculosis (strain ATCC 25618 / H37Rv)), … | inhibition, % at 1 µM | 2.3% of 360,000 active; in the data active = inhibition above about 27%;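 also: 0% = vehicle and 100% = reference inhibitor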
Mtb FBA inh conf: M. tuberculosis aldolase blockers, biochemical, fluorescence, strain H37Rv, confirmation | inhibition, % at 1 µM | shares compounds with Mtb FBA inh | 78% of 5,600 active | purified M. tuberculosis FBA, fluorescence read-out; in the data active = inhibition above about 27%;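 also: 0% = vehicle wells and 100% = reference inhibitor wells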
GDH-TPI counter-2: GDH-TPI coupling enzyme inhibitors, artefact control for M. tuberculosis FBA inhibitor project, biochemical, fluorescence, high throughput | shares compounds with Mtb FBA inh | GDH-TPI coupled enzyme counterscreen | inhibition, % at 1 µM | 81% of 5,600 active; in the data active = inhibition above about 10%
* hit, by the source's call; i = inactive; . = no result given; + = active, no number. A selection: hits, their analogues and other compounds. The true share with any hit is near 4.2%. Rule as the data show it, unless noted: active = inhibition above about 30%; inactive = the rest.

SMILES	GDH-TPI counter-1	CCHF vOTU inh	RecA splice inh	Mtb FBA inh	Mtb FBA inh conf	GDH-TPI counter-2
Cc1ccc(CN2C(=O)c3ccccc3C2c2nnnn2-c2c(C)cccc2C)cc1 (centres undefined)	.	11.9	.	.	.	.
CCn1c(C(C)NC(=O)c2ccc(Cl)cc2)n[nH]c1=S (centres undefined)	-2.5	11.9	2.2	39.6*	107.2*	85.9*
Cc1ccc2cc(-c3noc(C4CCCO4)n3)c(=O)[nH]c2c1 (centres undefined)	16.0	-23.3	2.4	37.0*	42.0*	45.5*
OCCCCCCNc1ccc(CCO)cc1	.	1.2	.	0.8	.	.
Cc1c(OCC(=O)OC(C)C)ccc2c3c(c(=O)oc12)CCC3	17.3	9.1	-2.1	12.5	.	.
Cc1ccc(-c2nnc(-c3cccs3)o2)cc1	8.5	-12.8	-1.9	54.5*	61.3*	48.6*
Fc1cccc(Cc2c(-c3ccccc3)nc3c4ccccc4ccn23)c1	.	21.4	.	.	.	.
Cn1c(-c2cccc(F)c2)nc2c1c(=O)[nH]c(=O)n2Cc1ccccc1	-12.8	-2.7	-2.1	27.5*	4.3	-3.1
OCCCNc1ncnc2sc(-c3ccccc3)cc12	23.0	-5.7	1.4	29.8*	54.8*	44.9*
COc1ccc(/C=N/NC(=O)C(=O)N2CCCC2)cc1	5.5	2.9	-0.6	-0.8	.	.
CCNC(=O)C1CCCN(C(=O)c2ccc(C(=O)OC)cc2)CC1 (centres undefined)	4.9	-13.5	.	0.3	.	.
CNCc1ccccc1Sc1cccc(O)c1	10.7	14.6	-1.3	-1.5	.	.
COc1ccc(/C=C/C(=O)NCc2ccc3c(c2)OCO3)cc1OC	14.5	4.2	-1.1	6.6	.	.
Cc1c(C)c2ccc(OCC(=O)N3CCC(C(=O)O)(c4ccccc4)CC3)c(C)c2oc1=O	9.0	-25.5	1.1	99.2*	102.5*	90.6*
COc1cc2c(cc1OC)C(C)N(C(=O)c1cc3c(s1)-c1c(C)cccc1OC3)CC2 (centres undefined)	11.9	-27.5	12.7	30.6*	138.6*	97.0*
O=C(CNC(=O)c1cccc([N+](=O)[O-])c1)NC1CCCc2ccccc21 (centres undefined)	-0.7	-8.9	.	3.1	.	.
COC(=O)C1=CN(Cc2ccc(C)cc2)C=C(C(=O)OC)C1c1ccc(F)c(F)c1	-4.4	-2.5	-36.4	2.7	.	.
CC(C)C[C@@]12C(=O)N(c3ccc(Br)cc3)C(=O)N1[C@H](c1ccc(Br)cc1)[C@@H]1C(=O)N(C(C)(C)C)C(=O)[C@@H]12	7.7	-8.3	-4.0	6.1	.	.
CC1=CC2=NC(=O)CC(C)(C(=O)N(CC(=O)NC3CCCC3)Cc3ccccc3)N2C=C1 (centres undefined)	8.0	-38.1	-2.7	69.1*	9.4	4.1
C=CCn1c2ccccc2c(=O)c2cc(C#CC3(O)CCCCC3)ccc21	0.9	-9.1	-76.8	64.6*	133.8*	108.3*
O=C(O)c1ccccc1C(=O)c1ccc2c(c1)N(Cc1ccc(Cl)c(Cl)c1)C(=O)CO2	-1.9	-0.2	0.7	-1.7	.	.
CNc1ccc2ncc(-c3ccc(OC)c(OC)c3)n2n1	17.3	-47.0	.	43.7*	10.8	6.7
C=CCn1c(SCC(=O)Nc2ccc(-c3nc4ccc(C)cc4s3)cc2)nnc1-c1ccccc1	11.2	-51.0	-0.7	41.0*	+	+
COCCOC(=O)N1CCCCC1c1cc(C(=O)NCc2ccc(Cl)c(Cl)c2)no1 (centres undefined)	-7.3	5.2	.	-3.1	.	.
CCN1CCN(c2ccc(S(=O)(=O)N3CCCCC3)cc2NC(=O)c2sccc2C)CC1	-4.5	7.7	4.3	-1.3	.	.
SMILES	GDH-TPI counter-1	CCHF vOTU inh	RecA splice inh	Mtb FBA inh	Mtb FBA inh conf	GDH-TPI counter-2
COC(=O)[C@]12C[C@H](CC(=O)N3CCOCC3)C(=O)N(Cc3ccc(Cl)cc3Cl)C1=C[C@H](C1CCCC1)O[C@@H]2C	.	20.4	.	.	.	.
O=C(NCCN1CCOCC1)c1cc(-c2ccc(Cl)s2)nc2ccccc12	21.1	-49.4	-3.2	92.6*	148.4*	116.0*
Cc1occc1C(=O)N(C)Cc1nc(-c2ccc(Cl)cc2)no1	1.1	7.3	2.9	-1.3	.	.
Cc1ccccc1CS(=O)(=O)Cc1ccc(C(=O)Nc2ccccc2C)o1	.	-1.8	.	.	.	.
CCOC(=O)C1=CCN(S(=O)(=O)c2ccccc2Br)C1c1ccccc1 (centres undefined)	.	6.9	.	-0.3	.	.
CCN(CC)S(=O)(=O)c1cccc(C(=O)N/N=C/c2ccc(N3CCOCC3)cc2)c1	25.6	6.6	-1.6	28.4*	-4.0	-2.5
Cc1c(OCC(=O)NCCCn2ccnc2)ccc2c3c(c(=O)oc12)CCCC3	7.8	3.3	1.5	30.8*	75.6*	63.7*
Cc1c(Cc2ccccc2)c(=O)oc2cc(OCC(=O)NCC(O)c3ccccc3)ccc12 (centres undefined)	11.8	6.3	0.6	79.5*	+	+
C/C(=N/Nc1ccc(C)cc1)C1(C)N(O)C(C)(C)C(c2ccco2)=[N+]1[O-] (centres undefined)	7.7	-1.5	-1.2	33.3*	73.7*	57.9*
CCC(=O)c1ccc(/C=C/c2nc3ccccc3n2C)o1	11.5	-235.7	i	83.4*	-4.8	-4.7
CN(C)/C=N/c1nc2nccc(-c3cccnc3)n2n1	1.3	-70.3	-9.8	27.2*	152.3*	106.5*
CCOC(=O)c1c(NC(=O)C2C3C=CC(C3)C2C(=O)O)sc2c1CC(C)CC2 (centres undefined)	15.3	16.7	-0.1	34.6*	57.9*	50.8*
Oc1ccc(Cl)cc1C=Nc1ccc2c3c(cccc13)CC2	17.3	-57.3	2.2	51.5*	34.7*	18.8*
COc1cccc(C=Nc2ccccc2C(=O)Nc2nccs2)c1OC	5.7	-36.9	-8.2	68.4*	156.1*	125.9*
COCCNC(=S)Nc1ccc2nc(N3CCOCC3)cc(C)c2c1	7.9	-27.7	-4.9	50.6*	0.4	-3.4
O=C(NCc1cccnc1)c1ccccc1NS(=O)(=O)c1ccc(F)cc1	-6.3	-8.6	5.4	9.2	.	.
CCCC(=O)N(Cc1cc(=O)[nH]c2ccccc12)c1cccc(C)c1	0.7	-6.1	4.7	3.8	.	.
COc1ccc(-c2cc(C(=O)NCCN3CCOCC3)c3ccccc3n2)cc1	17.7	-36.8	-0.4	47.0*	81.1*	93.1*
N#Cc1ccc(Cn2ccc3ccc(-c4ccc5ccn(C(=O)C6CCCCC6)c5c4)cc32)cc1	.	10.8	.	.	.	.
Cc1c(Cc2ccccc2)c(=O)oc2c(C)c(OC(C)C(=O)N[C@@H](Cc3ccccc3)C(=O)O)ccc12 (some centres undefined)	9.7	0.8	5.7	68.2*	190.7*	160.1*
